# From PubChem BioAssay (NCI)
# Several values for one entry are separate records, joined by “and”; a condition that tells them apart may be missing. Equal values may be shown once. This is part of a sample that, as a whole, favours compounds with a hit. Of some 83,000 tested, about 20% had one in any assay.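 Plates (96-well) were seeded with cells, treated with compound at one concentration, and incubated for 48 hours before percent growth was determined.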 Some compounds were tested as several samples or in several runs, with calls that do not always agree. Activity calls are given as the source filed them. How the source made its calls: active means growth percent below 10; inactive means the rest.
# Experiments:
# Assay in all cases: NCI-60 one-dose screen, 48 h (100 = growth as untreated, 0 = no growth, -100 = all killed)
# Settings in all cases: 10 µM unless noted
# [1] = system: SK-MEL-2 melanoma
# [2] = system: EKVX NSCLC
# [3] = system: SN12C renal
# [4] = system: UO-31 renal
# [5] = system: TK-10 renal
# [6] = system: ACHN renal
# [7] = system: CAKI-1 renal
# [8] = system: A498 renal
# [9] = system: CCRF-CEM leukemia
# [10] = system: MOLT-4 leukemia
Compound,growth [1],growth [2],growth [3],growth [4],growth [5],growth [6],growth [7],growth [8],growth [9],growth [10]
NC(=S)Nc1ccc2c(c1)Cc1ccccc1-2,89.6% (inactive),67.1% (inactive),89.4% (inactive),55.2% (inactive),121% (inactive),91.7% (inactive),92.1% (inactive),110% (inactive),70.5% (inactive),88.7% (inactive)
NC1=C(Br)C(=O)c2ncccc2C1=O,-54.1% (active),-14.2% (active),-84.8% (active),-96.8% (active),79.1% (inactive),-7.81% (active),-81.2% (active),113% (inactive),10.5% (inactive),-5.62% (active)
OC(c1cc(-c2ccc(C(F)(F)F)cc2)nc(C(F)(F)F)c1)C1CCCCN1 (stereo not given),-61% (active) and 21.8% (inactive),27.2% (inactive) and 3.74% (active) and 67.6% (inactive),-50.3% (active) and -86.4% (active) and 28.5% (inactive),15.4% (inactive) and -59.3% (active) and 30.6% (inactive),-57.8% (active) and -14.4% (active) and 50.3% (inactive),-24% (active) and 0.945% (active) and 24.3% (inactive),-7.29% (active) and -52.3% (active) and 45.9% (inactive),28% (inactive) and -60.5% (active) and 46.4% (inactive),0.247% (active) and -56.8% (active) and 17% (inactive),-21.7% (active) and -2.33% (active)
NNc1cccc([N+](=O)[O-])c1,98% (inactive),79.9% (inactive),102% (inactive),83.1% (inactive),98% (inactive),88.7% (inactive),56% (inactive),83% (inactive),38.1% (inactive),25.3% (inactive)
OC(Cc1cc(CC(O)(C(F)(F)F)C(F)(F)F)nc(CC(O)(C(F)(F)F)C(F)(F)F)c1)(C(F)(F)F)C(F)(F)F,-28.3% (active),16% (inactive),4.86% (active),6.74% (active),22.1% (inactive),0.867% (active),4.5% (active),-18.8% (active),7.23% (active),-8.17% (active)
C/C(=N/NC(N)=S)c1ccc(C)cc1,101% (inactive),53.9% (inactive),87.4% (inactive),68.1% (inactive),102% (inactive),96.6% (inactive),99.8% (inactive),94.7% (inactive),43.3% (inactive),63.9% (inactive)
